Results taken from PubChem BioAssay AID588334 (Broad Institute, 2011).
Out of some 300,000 compounds screened, about 2,300 (0.77%) were called active. The sample holds actives, similar compounds and a random draw of the others, so the mix is not that of the screen.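 How the source made its calls: active means mean activation of at least 80% with every replicate also reaching 80%; inconclusive means mean reaches 80% but some replicate falls short; inactive means the rest.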

Assay: MITF-driven TRPM1 luciferase induction in melanoma cells – cell-based, SK-MEL-5, single point, primary screen (AID 588334);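 further: 0% = neutral control wells and 100% = parthenolide positive control wells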
Conditions: SK-MEL-5 TRPM1-promoter luciferase, 24 h; at 12.5 µM; stronger effect = higher value; % of positive control, neutral wells = 0

| SMILES | activation |
| --- | --- |
| CC(=O)OC1CCC2(C)C(=CCC3C4CC(=O)N(O)C(=O)C4(C)CCC32)C1 (centres undefined) | -5.88% (inactive) |
| CS(=O)(=O)N1CCc2nc(-c3ccccc3)sc2C1 | 92.1% (active) |
| CCOC(=O)c1ccccc1NC(=O)CSc1nc2c(sc(=S)n2CC)c(=O)[nH]1 | 1.55% (inactive) |
| Cc1nc(NC(=O)c2ccc3c(c2)OCCO3)ccc1Br | 122% (active) |
| O=C(Nc1ccc(Cl)cc1)/C(=C1\CCCN1)[N+](=O)[O-] | 88.7% (active) |
| COc1cccc(-c2noc(C3CCCN(C(=O)c4ccc(F)cc4)C3)n2)c1 (centres undefined) | -11.5% (inactive) |
| O=C1CC(c2ccccc2)C(=O)N2C(=O)CC(c3ccccc3)C(=O)N12 (centres undefined) | 1.12% (inactive) |
| O=C(c1cnn2ccccc12)N1CCc2ccccc21 | 91.5% (active) |
| COc1cc(C(=O)CCc2ccc3c(c2)OCO3)cc(OC)c1OC | -4.27% (inactive) |
| CCS(=O)(=O)Nc1ccc(C(=O)NCCSc2ccccc2)cc1 | 82.4% (active) |
| Cc1nc2cc(NC(=O)NC3CC3)ccc2n1C | 13.8% (inactive) |
| FC(F)(F)c1cccc(Nc2ncnc3ccccc23)c1 | 0.633% (inactive) |
| COc1cccc(C=CC(=O)C=CC=Cc2ccccc2)c1 | -4.72% (inactive) |
| CCCCc1ccc(NC(=S)N2CCCC(CO)C2)cc1 (centres undefined) | 105% (active) |
| CCc1ccc(NC(=O)Cn2nnc(C(=O)NCc3ccc4c(c3)OCO4)c2N)cc1 | -0.586% (inactive) |
| S=C(NCc1ccc(Cl)cc1)NC1CCCCC1 | -7.01% (inactive) |
| Cn1c(-c2ccc(F)cc2)cc2onc(-c3ccccc3Cl)c2c1=O | 76.3% (inactive) |
| CCN1CCC(O)(/C=C/c2ccc(C)cc2)C(C(=O)/C=C/c2ccc(C)cc2)C1 (centres undefined) | -75.9% (inactive) |
| Cc1ccc(C(=O)NNC(=O)c2ccc3c(c2)OCCO3)cc1 | 109% (active) |
| CC(C)Cc1nnc(N)s1 | -14.5% (inactive) |
| CC(C#N)OC(=O)c1cccnc1SCC(=O)Nc1ccc2c(c1)OCO2 (centres undefined) | -11.6% (inactive) |
| O=C(NN=Cc1ccccc1)c1ccccc1 | 55% (inactive) |
| CC(=O)c1sc(N/N=C/c2ccc(C(C)C)cc2)nc1C | 94.8% (active) |

| SMILES | activation |
| --- | --- |
| COc1ccc(N=C(C)c2sc3ccccc3c2O)cc1 | 123% (active) |
| O=c1c(Cl)c(NC2CC2)cnn1-c1ccccc1 | 6.24% (inactive) |
| COC[C@@H]1NS(=O)(=O)c2ccc(Br)cc2O[C@H]1c1ccccc1 | 7.36% (inactive) |
| O=C(NCCc1ccccc1)c1cccc(NC(=O)c2ccccc2)c1 | 20.5% (inactive) |
| Cc1ccc(S(=O)(=O)N2CCN(C(=O)COC(=O)/C=C/c3cccc(Cl)c3)CC2)c(C)c1 | 4.12% (inactive) |
| Cc1ccc(C(=O)NC(=S)Nc2ccccc2C)cc1 | 51.8% (inactive) |
| Clc1ccc(-c2csc(-c3ccncc3)n2)cc1 | 33.5% (inactive) |
| COc1cc(/C=C/CNC[C@H]2O[C@@H](n3cnc(C(N)=O)n3)[C@H](O)[C@@H]2O)ccc1O | -8.98% (inactive) |
| COc1ccc(CN2CCN(C(=O)c3cc(C4CC4)nn3-c3ccccc3)CC2)cc1F | -1.05% (inactive) |
| CCOc1cc(C(=O)N(Cc2ccccc2)c2ccc(C)cc2)ccc1OCC(=O)N1CCOCC1 | -10.1% (inactive) |
| CCCN1CCN(C(=O)Cn2ncc3ccccc32)CC1 | -0.935% (inactive) |
| COC1=NC2=NCCN2C(OC)=N1 | 4.31% (inactive) |
| Nc1nnc(SCn2nnc3ccccc3c2=O)s1 | -7.75% (inactive) |
| COc1cccc(C(=O)CC(=O)C(=O)Nc2ccc([N+](=O)[O-])cc2C)c1 | 0.189% (inactive) |
| CCOC(=O)c1ccc(NC(=O)CNC(=O)c2ccco2)cc1 | 7.02% (inactive) |
| CCc1ccccc1OCC(=O)Nc1ccc2c(c1)OCCO2 | 89.7% (active) |
| COc1ccc2c(c1)C(=O)CC(c1ccccc1)O2 (centres undefined) | 54.8% (inactive) |
| COc1ccc(CNCCCNCc2ccc(OC)c(OC)c2)cc1OC | 7.54% (inactive) |
| CC(=O)OC1CCC2C3CCC4=C(CC(F)C(=O)C4)C3CCC12C (centres undefined) | 0.663% (inactive) |
| Cc1nc2cc(NC(=O)NCc3ccccc3)ccc2o1 | 14.2% (inactive) |
| O=C(C[C@H]1C[C@H](C(=O)N2CCOCC2)[C@@]2(CCC3CCCC3)c3[nH]c4ccc(Cl)cc4c3CCN2C1=O)NCc1ccco1 | -16.1% (inactive) |
| COc1cc(/C=C2\Oc3ccc(C#Cc4ccc(O)cc4)cc3C2=O)cc(OC)c1 | -73.4% (inactive) |
| COc1ccc(-c2cc3ncccc3cn2)cc1 | 72% (inactive) |

| SMILES | activation |
| --- | --- |
| O=C(NCCC1=CCCCC1)C1CCN(Cc2cnn(-c3ccccc3)c2-n2cccc2)CC1 | 11.4% (inactive) |
| CC(=NNC(=O)c1ccncc1)c1ccc(Cl)c(Cl)c1 | 4.45% (inactive) |
| CCOc1ccccc1/C=N/Nc1nc2ccccc2o1 | 13.3% (inactive) |
| CN(C)c1cc[n+](Cc2ccccc2)cc1 | -11.3% (inactive) |
| Cc1ccc(C(=O)Nc2nnc(-c3cccs3)s2)cc1C | 87.8% (active) |
| Cc1ccccc1OCC(=O)Nc1ccc(N2CCN(C(=O)C(C)C)CC2)c(Cl)c1 | -59.2% (inactive) |
| O=C1NC[C@@H](c2ccccc2)OC(=O)[C@H](Cc2ccc(F)cc2)CC/C=C/C[C@H]1CC(=O)N(CCO)Cc1ccccc1 | -2.43% (inactive) |
| C/C(=N\Nc1ccc(Cl)nn1)c1ccccc1O | -45.2% (inactive) |
| C=CC(=O)Nc1ccc(Nc2ccnc(Nc3ccc(N4CCN(C)CC4)cc3)n2)cc1 | -13.2% (inactive) |
| O=C(NC(=S)NC1CCCCC1)c1ccc(Cl)cc1 | 138% (active) |
| Cc1noc(C)c1CCC(=O)N1CCCC(CO)(Cc2ccccc2)C1 (centres undefined) | 67.5% (inactive) |
| C=CCNc1cnn(-c2ccc(C)cc2)c(=O)c1Cl | 108% (active) |
| O=c1c2ccccc2c(-c2ccc(F)cc2)nn1-c1ccc(C(F)(F)F)cc1 | -11.9% (inactive) |
| O=C(NNc1ncnc2c1cnn2-c1ccccc1)c1ccco1 | 2.51% (inactive) |
| Cc1ccnc(NC(=O)c2ccc(NC(=O)c3ccco3)cc2)c1 | 109% (active) |
| CC(C)Cn1cnc2c(SCc3ccc(Cl)cc3)nc(N)nc21 | 12.1% (inactive) |
| O=C(NCCC1=CCCCC1)c1ccc(-n2cncn2)cc1 | 83.6% (active) |
| Cc1ccc(NC(=S)Nc2ncccc2C)c(C)c1 | 92.2% (active) |
| CCN(CC(=O)Nc1c(F)cccc1F)C(=O)Cc1cccs1 | 11.6% (inactive) |
| O=C(CC(=O)c1cccnc1)c1ccccc1 | 48% (inactive) |
| NC(=O)c1ncn([C@@H]2O[C@H](CNCc3cnc(N4CCOCC4)s3)[C@@H](O)[C@H]2O)n1 | -0.075% (inactive) |
| CCc1ccc(NC(=O)Cn2ncn3c(cc4ccccc43)c2=O)cc1 | -8.34% (inactive) |
| C=CCn1c(=O)n(C)c2c(=O)n(C)c(=O)n(C)c21 | -2.68% (inactive) |

| SMILES | activation |
| --- | --- |
| COc1cc(C(=O)OCc2cc(=O)n3ccsc3n2)ccc1OC(C)C | 25% (inactive) |
| COC(=O)[C@@H]1CCCN1C(=O)c1cc(COc2cccc3cccnc23)on1 | -6.69% (inactive) |
| CN(c1ccccc1)S(=O)(=O)c1cc(C(=O)N2CCN(c3ncccn3)CC2)ccc1Cl | -2.71% (inactive) |
| COc1ccccc1N(CC(=O)Nc1ccc(C)cc1Cl)S(=O)(=O)c1cccs1 | -4.34% (inactive) |
| O=C(CC1SCCNC1=O)Nc1ccc(Cl)cc1 (centres undefined) | 26.1% (inactive) |
| O=C(Nc1cccc(S(=O)(=O)N2CCOCC2)c1)C12CC3CC(CC(C3)C1)C2 | 12.4% (inactive) |
| COc1ccc2sc(-c3ccc(N(C)C)cc3)c(C#CCO)c2c1 | 51.4% (inactive) |
| O=C(/C=C/Nc1ccccc1)c1cnc(-c2ccccc2)s1 | 37.6% (inactive) |
| CCC(C)C1(C2CCCC2)NC(=O)NC1=O (centres undefined) | -0.575% (inactive) |
| CN(C(=O)c1cccc(NC(=O)Cc2cccc(NC(=O)C3CCCN(C(=O)C4CC4)C3)c2)c1)C1CCC1 (centres undefined) | -0.0755% (inactive) |
| S=C(Nc1ccccc1)Nc1ccc2ccccc2c1 | 1.98% (inactive) |
| Cc1ccc(OCCNC(=O)c2cccc(S(=O)(=O)N3CCN(Cc4ccccc4)CC3)c2)cc1 | -0.856% (inactive) |
| CN(C(=O)c1cccc(NC(=O)Cc2ccc(NC(=O)C3CCCN(C(=O)C4CC4)C3)cc2)c1)C1CC1 (centres undefined) | -7.94% (inactive) |
| COc1ccc2nc(N3CCN(C(=O)c4ccc([N+](=O)[O-])o4)CC3)sc2c1 | -66.4% (inactive) |
| O=C(NCCC(=O)N1O[C@@H]2C=C[C@H]1C2)OCC1c2ccccc2-c2ccccc21 | 12.3% (inactive) |
| COc1ccc(-c2nnc3ccc(SCc4ccccc4)nn23)cc1 | -5.03% (inactive) |
| Cc1cc(CN(C)C(=O)c2cc(COc3ccc(C)c(C)c3)on2)n[nH]1 | 11.7% (inactive) |
| COc1ccc([C@H]2CC(=O)C=C(/C=C/c3ccccc3)C2)cc1 | 84.7% (active) |
| O=C(Nc1cccc(F)c1)NC1CCCCCCC1 | 119% (active) |
| COc1ccc(C(=O)NC(=S)NC2CCCCC2)cc1 | 73.7% (inactive) |
